# Rows were chosen to be rich in hits. Some 3.7% of all compounds tested hit in one or more screens of this group.
# Tau fluor counter: Counterscreen qHTS for Inhibitors of Tau Fibril Formation, Fluorescence Polarization; AID 1463, 2008; Potency, µM (top dose mostly 57.7 µM), for inactives: at the highest dose activity change, negative = decrease; 0.93% of 280,000 active; tau K18 P301L Alexa594 fluorescence, heparin fibrillization; also: % is scaled to controls: 0 for no effect and ±100 for the full control effect; nearly all actives have a fitted effect of over 55% in size
#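 Human tau K18 P301L (15 uM unlabeled, 0.24 uM Alexa 594-labeled) in 100 mM sodium acetate pH 7 with 20 uM heparin, 6 hr at 37 C. ThT 30 uM added, 1 hr ambient; Alexa 594 FP and total fluorescence read at 555/632 nm.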
# Tau FP inhib: qHTS for Inhibitors of Tau Fibril Formation, Fluorescence Polarization. Microtubule-associated protein tau (Homo sapiens), P10636. K18 P301L tau heparin fibrillization, Alexa594 FP, 6 h. Potency, µM (top dose mostly 57.7 µM), without a hit: at the highest dose activity, negative = inhibition, actives largely listed as inhibitors. 0.39% of 280,000 active; also: % is scaled to controls: 0 for no effect and ±100 for the full control effect; nearly all actives have a fitted effect of over 55% in size
# Target sequence (P10636 561-689 P618L limits assumed): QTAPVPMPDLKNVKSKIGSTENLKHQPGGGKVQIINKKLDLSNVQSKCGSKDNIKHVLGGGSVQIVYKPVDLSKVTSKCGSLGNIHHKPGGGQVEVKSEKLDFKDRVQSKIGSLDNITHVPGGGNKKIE
#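 Quantitative HTS format: compounds meet 15 uM recombinant K18 P301L tau and Alexa 594-tau tracer in 100 mM sodium acetate pH 7; 20 uM heparin triggers fibrillization at 37 C over 6 hr; FP gives the signal.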
# HTT ATP protect: qHTS Multiplex Assay to Identify Dual Action Probes in a Cell Model of Huntington: Cytoprotection (ATP) | 0.14% of 230,000 active | AID 1471, 2008 | PC12 HTT-Q103 induced, cytoprotection, ATP luminescence, 40 h | Potency, µM (top dose mostly 56.4 µM), inactives show cytoprotection (ATP increase), usual class: activators; also: % of control where 0% means no effect; nearly all actives have a fitted effect of over 45% in size
#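 Huntington model: PC12 line, ecdysone-inducible HTTQ103 exon1–GFP, tebufenozide 100 nM. Test articles in a dose series. Endpoint luminescence from cellular ATP.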
# Tau fibril ThT: qHTS for Inhibitors of Tau Fibril Formation, Thioflavin T Binding. 2.1% of 270,000 active. recombinant tau K18 P301L, heparin-induced fibrillization, ThT fluorescence. Potency, µM (titrated, usually from 57.4 µM), for inactives: at the highest dose activity, negative = inhibition, usual class: inhibitors; also: % is scaled to controls: 0 for no effect and ±100 for the full control effect; nearly all actives have a fitted effect of over 55% in size
#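 Fibril formation assay: tau K18 P301L at 15 uM with trace Alexa 594 label, heparin inducer 20 uM, pH 7 sodium acetate buffer, 37 C for 6 hr; endpoint ThT signal.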
# HTT aggregate: qHTS Multiplex Assay to Identify Dual Action Probes in a Cell Model of Huntington: Aggregate Formation (GFP) | PC12 HttQ103-GFP aggregates, Acumen cytometry, 40 h | Potency, µM (highest dose often 46.1 µM), inactives show at the highest dose activity change, negative = inhibition, most hits filed as inhibitors | 1.1% of 220,000 active | AID 1688, 2009; also: % is scaled to controls: 0 for no effect and ±100 for the full control effect; nearly all actives have a fitted effect of over 60% in size
#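 Compounds (qHTS titration) were added to PC12 cells expressing an ecdysone-driven HTT exon 1 Q103–GFP fusion after induction with 100 nM tebufenozide. Aggregate formation was measured as GFP objects in cell lysates.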
# The depositor's hits bear a star; ? = inconclusive; nt = no result shown; [ ] = another dose, or the depositor's remark. Calls follow the shape of the dose curve; as a rule, active = well fitted curve in the direction sought with a large enough effect; inconclusive = small, poorly fitted or top-dose-only effect, or another doubt; inactive = no such curve, though single readings can be large; an effect the other way counts as inactive or inconclusive. Potency is read from the fitted curve at half-maximal effect.
SMILES,Tau fluor counter,Tau FP inhib,HTT ATP protect,Tau fibril ThT,HTT aggregate
O=C(CSc1cccc2cccnc12)N/N=C/c1cccc(O)c1,-12.2%,-11.5%,-7.5%,?,-9.7%
Clc1ccc(-c2ccc(/C=N/Nc3nncc(-c4ccccc4)n3)o2)cc1,-27.1%,-2.7%,-17.0%,2.24µM*,-3.9%
CCOc1cc(CNc2ccc(O)cc2)cc(Br)c1OCc1ccccc1,8.91µM*[quencher],-1.2%,nt,?,nt
c1ccc(-c2nc(-c3ccccc3)c(NC3CCCCC3)o2)cc1,-16.9%,-6.4%,28.2%,?,nt
Cn1c(N/N=C/c2ccccc2)nc2sc3c(c2c1=O)CCC3,17.8µM*[quencher],5.8%,-19.1%,?,-2.4%
COc1cccc(NC(=O)c2ccccc2NS(C)(=O)=O)c1,5.7%,-2.2%,11.7%[10 µM],1.6%,-14.7%
Nc1cc(Cl)nc(N/N=C/c2ccc([N+](=O)[O-])cc2)n1,-22.6%,3.5%,nt,5.62µM*,-1.4%
CCOC(=O)C1=C(SCC)c2cc3c(n2C1=O)CCCC3,?,?,4.4%[10 µM],11.2µM*,31.5%
Cc1cccc(NC(=O)c2sc3nc4c(cc3c2N)CN(C(C)C)CC4)c1,17.8µM*[quencher],-13.2%,nt,12.6µM*,nt
CNc1cc([N+](=O)[O-])ccc1N/C=C/C(=O)c1cccs1,?,9.8%,25.0%[10 µM],15.8µM*,?
O=C(Nc1cccc2ccccc12)c1cn(-c2ccccc2)nc1-c1cccs1,-29.3%,?,-11.7%,0.7%,-9.8%
Clc1ccc2c(NCc3ccco3)ncnc2c1,-6.2%,-11.5%,-12.3%,-4.6%,14.1µM*
CCN(C(=O)c1cc2c(=O)oc3ccc(C)cc3c2s1)c1ccccc1F,-19.6%,-11.0%,nt,-9.7%,nt
O=C1S/C(=C\c2ccc(O)c([N+](=O)[O-])c2)C(=O)N1Cc1cccc([N+](=O)[O-])c1,?,18.0%,-8.0%[10 µM],11.2µM*,0.0%[9.22 µM]
O=C(CCCSc1nc2ccccc2[nH]1)N1CCN(c2ccc([N+](=O)[O-])cc2)CC1,-18.9%,-6.0%,0.3%,0.794µM*,?
O=C(c1cc(COc2ccc(F)cc2Cl)on1)N1CCC(OCc2cccnc2)CC1,-13.3%,?,-55.6%,?,11.2µM*
Cc1cccc(NC(=O)c2ccc(NCCc3ccccc3)c([N+](=O)[O-])c2)c1,-8.7%,-12.6%,-8.8%[10 µM],-11.2%,-22.8%
COc1ccc2nc(NCN3C(=O)c4ccccc4C3=O)sc2c1,nt,nt,-6.6%[10 µM],nt,nt
COc1ccccc1NS(=O)(=O)c1cc(NC(=O)Nc2cccc(C)c2)ccc1N1CCCCC1,?,28.2µM*,nt,?,25.0%
Cc1nnc2n(C3CCCCC3)c(=O)c3c4c(sc3n12)CCC4,14.1µM*[quencher],6.4%,-52.6%,12.6µM*,-9.3%
N#CC(C#N)=C1C=C2C=C(N3CCOCC3)CCC2CC1 (stereo unspecified),-2.8%,4.5%,7.9%[10 µM],?,1.26µM*
CN1C(=O)C2(OCC(COc3ccc(Cl)cc3)O2)c2ccccc21 (stereo unspecified),-27.5%,-9.9%,10.5%,-15.1%,1µM*
COc1cccc(N=Nc2c(=O)[nH]n3c(=O)c4c([nH]c23)CCC4)c1,-20.7%,7.2%,nt,7.08µM*,19.6%
S=C1SCN(C2CCCCCCCCCCC2)CN1C1CCCCCCCCCCC1,nt,nt,0.8%[10 µM],nt,nt
CCNC(=S)Nc1scc(-c2ccccc2)c1C(=O)OCC,?,-7.1%,nt,?,14.1µM*
SMILES,Tau fluor counter,Tau FP inhib,HTT ATP protect,Tau fibril ThT,HTT aggregate
CCN1/C(=C/C(=O)c2ccco2)Sc2ccccc21,6.3%,2.5%,-24.0%,-11.6%,?
Cc1ccn2c(Nc3ccc4c(c3)OCCO4)c(-c3ccc(C)o3)nc2c1,?,10.5%,nt,?,nt
O=C(CSc1c2c(nc3cc(Cl)ccc13)CCCC2)NCc1ccco1,-7.3%,17.4%,12.6µM*,?,nt
COc1cccc(C(=O)COc2cccc(NC(=O)c3cccc([N+](=O)[O-])c3)c2)c1,14.1µM*[quencher],7.5%,-6.9%,?,9.6%
Cc1c(NC(=O)c2cccc(NS(C)(=O)=O)c2)c(=O)n(-c2ccccc2)n1C,-8.5%,?,7.7%[10 µM],-3.9%,1µM*
CC(=O)c1ccccc1OC(=O)c1ccc([N+](=O)[O-])o1,-23.5%,?,-8.1%[10 µM],7.94µM*,-1.0%[9.22 µM]
COc1cc(/C=C(\C#N)c2nc3ccc(C)cc3[nH]2)ccc1OC(C)C,?,-7.5%,nt,?,nt
COc1cc(C)c(CC/C(C)=C/C=C/C(C)=O)c(C)c1C,-14.8%,-8.6%,-15.6%,?,nt
Cc1ccc(NC(=O)N2CCc3cc(S(=O)(=O)N4CCC(C)CC4)ccc32)cc1,-7.9%,-8.9%,nt,13.2%,nt
Nc1c(C(=O)Nc2ccc(F)c(F)c2)sc2nc(-c3ccncc3)ccc12,?,7.0%,nt,?,nt
CCC(=O)/C=C1/Sc2ccc(OC)cc2N1CCO,-5.6%,1.4%,-0.9%[10 µM],-2.5%,6.9%[9.22 µM]
COc1ccc(C(=O)c2oc3ccc(OC)cc3c2NC(C)=O)cc1,-3.5%,-10.7%,-46.4%,-15.5%,-20.5%
COc1cccc(CNCCSc2nnnn2C)c1OCc1ccccc1F,-10.6%,-4.0%,nt,-1.6%,nt
CC1=CC(C)(C)Nc2ccc(OC(=O)CN3C(=O)c4ccccc4C3=O)cc21,15.8µM*[quencher],-1.0%,nt,?,?
Nc1c(C(=O)Nc2nc3ccccc3s2)sc2nc(-c3cccs3)ccc12,12.6µM*[quencher],4.2%,-117.1%,?,?
CC(C)CCN1CCc2nc(-c3ccccc3)c3c(c2C1)COC(C)C3 (stereo unspecified),-9.1%[11.6 µM],-10.8%[11.6 µM],6.1%[10 µM],-7.0%[11.5 µM],nt
CCCCCc1ccc(OCCCC[n+]2ccccc2)c(CCCCC)c1,6.3%,4.2%,-91.0%,-16.2%,11.2µM*
Cc1nn(C)c2c1c(-c1ccccc1)cc(=O)n2CC(=O)NC(C)c1ccccc1 (stereo unspecified),-10.1%,-2.7%,nt,?,nt
Oc1ccc(N=Nc2n[nH]c(-c3ccc(Cl)cc3)n2)cc1,?,4.3%,-58.3%,1.78µM*,17.8µM*
O=S(=O)(Nc1nc2c(s1)CCCC2)c1ccc2ccccc2c1,-25.6%,-2.9%,13.9%,-10.4%,11.2µM*
CN1C(=O)/C(=C/c2ccc(O)c([N+](=O)[O-])c2)N(C)C1=S,-19.3%,1.2%,13.7%[10 µM],4.47µM*,8.1%[9.22 µM]
